OvCa metastasis: Primary qHTS assay for Inhibitors of ovarian cancer metastasis using an organotypic tumor microenvironment (TME) model | SKOV3ip1-GFP adhesion/invasion on 3D omental model, fluorescence | AID 1963576, 2024 | 46,000 tested, 0.1% active | Potency, µM (titrated, usually from 45.8 µM), without a hit: at the top dose activity change, negative = inhibition, hits mostly inhibitors;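 also: potency is read from the fitted curve at half-maximal effect; plate controls were DMSO wells for no effect and tomatine positive control wells for full effect; nearly all actives have a fitted effect of over 65% in size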
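Adhesion/invasion was scored as fixed GFP-labeled SKOV3ip1 cell counts (488/509 nm), normalized to DMSO and tomatine controls. Cancer cells in serum-free medium, with four compound doses (0.36-46 umol/L), sat 2 hr at RT then 16 hr at 37 C on a 48 hr fibroblast/mesothelial/ECM culture.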
p53null 39C tox: qHTS Screen for Compounds that Selectively Target Cancer Cells with p53 Mutations: Cytotoxicity of p53 Null Cells at the Nonpermissive Temperature; H1299 p53-null (neo) cells, 39C, ATPlite viability, 24 h; Potency, µM (doses to about 46.1 µM), for the others: top-dose activity, negative = cell killing, hits mostly cytotoxic; 55,000 tested, 0.97% active; AID 904, 2007;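 also: potency is read from the fitted curve at half-maximal effect; 0% = DMSO only and -100% = full killing by 100 µM tamoxifen; nearly all actives have a fitted effect of over 50% in size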
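ATP-luminescence viability readout (ATPlite, 20 min RT) after 24 hr compound treatment at 39C of H1299-neo or H1299-p53A138V cells; titration up to 46 uM; normalized to DMSO and 100 uM tamoxifen; Hill-fit AC50.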
mTORC1 inh: Acumen qHTS Assay for Inhibitors of the mTORC1 Signaling Pathway in MEF (Tsc2-/-, p53-/-) Cells: Sytravon; 44,000 tested, 0.78% active; Tsc2-/- p53-/- MEF, phospho-rpS6 immunofluorescence/PI, 24 h; Potency, µM (series often up to 38.3 µM), for the others: at the top dose activity change, negative = inhibition, usual class: inhibitors;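 also: potency is read from the fitted curve at half-maximal effect; plate controls were DMSO for no effect and rapamycin for full effect; nearly all actives have a fitted effect of over 50% in size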
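Plate MEFs (Tsc2-/-, p53-/-, empty vector) in DMEM/10% FBS; after 24 h add compound, incubate 24 h at 37 degree Celsius; fix in PFA/TX-100, block, stain phospho-rpS6 and 10 uM PI; scan at 488 nm; report % positive cells.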
p53null 32C kill: qHTS Screen for Compounds that Selectively Target Cancer Cells with p53 Mutations: Cytotoxicity of p53 Null Cells at the Permissive Temperature; H1299-neo p53 null cells, ATP luminescence, 24 h, 32C; Potency, µM (top dose mostly 46.1 µM), for inactives: top-dose activity change, negative = cytotoxicity, most hits filed as cytotoxic; 55,000 tested, 0.62% active; AID 903, 2007;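 also: potency is read from the fitted curve at half-maximal effect; 0% = DMSO only and -100% = full killing by 100 µM tamoxifen; nearly all actives have a fitted effect of over 55% in size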
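H1299-neo (p53-null) cells, 600/well, were pre-incubated overnight at 37C, then exposed to compounds at up to 46 uM for 24 hr at 32C. Viability was measured as ATP content by luminescence, and AC50 values came from Hill fits.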
S16 viability: Cell viability qHTS assay in S16 Pmp22-F2sN cells. S16 Pmp22-F2sN Schwann cells viability, CellTiter-Glo, 24 h. Potency, µM (top dose mostly 57.5 µM), without a hit: at the highest dose activity change, negative = cytotoxicity, actives largely listed as cytotoxic. 43,000 tested, 0.48% active. AID 1508642, 2021; also: potency is read from the fitted curve at half-maximal effect; % is scaled to controls: 0 for no effect and ±100 for the full control effect; nearly all actives have a fitted effect of over 65% in size
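Luminescence from CellTiter-Glo, read by CCD camera after a 15 min room-temperature incubation, served as the viability signal. Reporter Schwann cells (S16 Pmp22-F2sN) had been treated with pin-transferred compounds for 24 h at 37C.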
PMP22 txn: Cell-based coincidence reporter assay to measure PMP22 gene transcription in S16 Pmp22-F2sN cells - Primary screen | S16 Pmp22-F2sN Schwann cells (luciferase reporters placed in the Pmp22 gene), FLuc/NLuc coincidence luminescence, 24 h | Potency, µM (doses to about 57.5 µM), without a hit: at the top dose activity change, negative = inhibition, actives largely listed as inhibitors | 43,000 tested, 2% active | AID 1508649, 2021; active = clear falling dose curves in both reporters; inconclusive = both reporters move, but less clearly or upward; inactive = either reporter flat; the % is the NLuc reporter signal; also: potency is read from the fitted curve at half-maximal effect; % is scaled to controls: 0 for no effect and ±100 for the full control effect
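S16 Schwann cells carrying FLuc/NLuc coincidence reporter in the Pmp22 3' UTR treated with compound 24 h at 37C; FLuc then NLuc luminescence read sequentially by dual-luciferase reagents.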
NLuc saturating: Biochemical NLuc saturation counterscreen for small molecule modulators of PMP22 gene expression - Nano-Glo assay; AID 1508638, 2021; Secreted NLuc enzyme (filtered S16 cell medium), Nano-Glo luminescence; 690 tested, 4% active; shares compounds with PMP22 txn; Potency, µM (series often up to 57.5 µM), for inactives: top-dose activity change, negative = inhibition, usual class: inhibitors; also: potency is read from the fitted curve at half-maximal effect; % is scaled to controls: 0 for no effect and ±100 for the full control effect
NLuc Km counter: Biochemical coelenterazine-based NLuc counterscreen for small molecule modulators of PMP22 gene expression - Km assay. secreted NLuc enzyme, coelenterazine luminescence, Km conditions. Potency, µM (series often up to 57.5 µM), for inactives: top-dose activity change, negative = inhibition, hits mostly inhibitors. shares compounds with PMP22 txn. 690 tested, 5% active. AID 1508639, 2021; also: potency is read from the fitted curve at half-maximal effect; % is scaled to controls: 0 for no effect and ±100 for the full control effect
FLuc ctr PMP22: Biochemical FLuc counterscreen for small molecule modulators of PMP22 gene expression. Potency, µM (highest dose often 57.5 µM), for inactives: top-dose activity, negative = inhibition, hits mostly inhibitors. 690 tested, under 10 active. purified P. pyralis FLuc, luminescence, 10 min. shares compounds with PMP22 txn; also: % of control where 0% means no effect
Target sequence (P08659 whole entry, looked up): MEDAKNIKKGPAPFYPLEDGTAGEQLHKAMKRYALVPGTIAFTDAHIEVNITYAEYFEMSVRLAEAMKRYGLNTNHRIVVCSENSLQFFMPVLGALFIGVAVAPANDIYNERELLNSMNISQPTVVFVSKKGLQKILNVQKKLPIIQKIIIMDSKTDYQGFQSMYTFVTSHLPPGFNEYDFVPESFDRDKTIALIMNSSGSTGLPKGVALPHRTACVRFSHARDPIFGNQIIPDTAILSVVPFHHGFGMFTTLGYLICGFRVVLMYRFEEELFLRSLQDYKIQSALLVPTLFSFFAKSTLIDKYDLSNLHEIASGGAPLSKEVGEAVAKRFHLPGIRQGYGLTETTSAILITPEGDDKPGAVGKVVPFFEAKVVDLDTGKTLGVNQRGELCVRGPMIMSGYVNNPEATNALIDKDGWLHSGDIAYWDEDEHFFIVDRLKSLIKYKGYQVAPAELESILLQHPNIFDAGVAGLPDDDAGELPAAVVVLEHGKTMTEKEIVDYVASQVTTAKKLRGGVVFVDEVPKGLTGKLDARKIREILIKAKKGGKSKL
S16 F2sN tox cnf: Cell viability qHTS assay in S16 Pmp22-F2sN cells - Confirmatory screen; shares compounds with PMP22 txn; S16 Schwann cells viability, CellTiter-Glo ATP luminescence, 24 h; Potency, µM (highest dose often 57.5 µM), inactives show top-dose activity change, negative = viability loss, hits mostly cytotoxic; 690 tested, 7% active; AID 1508641, 2021; also: potency is read from the fitted curve at half-maximal effect; % is scaled to controls: 0 for no effect and ±100 for the full control effect
PMP22 txn cnf: Cell-based coincidence reporter assay to measure PMP22 gene transcription in S16 Pmp22-F2sN cells - Confirmatory screen | shares compounds with PMP22 txn | S16 Schwann cells Pmp22-F2sN, dual luciferase, 24 h | Potency, µM (highest dose often 57.5 µM), for inactives: top-dose activity change, negative = inhibition, hits mostly inhibitors | 690 tested, 22% active; active = clear falling dose curves in both reporters; inconclusive = both reporters move, but less clearly or upward; inactive = either reporter flat; the % is the FLuc reporter signal; also: potency is read from the fitted curve at half-maximal effect
PMP22 HiBiT cnf: Cell-based HiBiT reporter assay to measure PMP22 protein expression in S16 Pmp22-HiBiT cells - Confirmatory screen | shares compounds with PMP22 txn | S16 Schwann cells Pmp22-HiBiT, luminescence, 48 h | Potency, µM (top dose mostly 27.9 µM), without a hit: at the highest dose activity change, negative = inhibition, actives largely listed as inhibitors | 95 tested, under 10 active
Target sequence (P25094 whole entry, looked up): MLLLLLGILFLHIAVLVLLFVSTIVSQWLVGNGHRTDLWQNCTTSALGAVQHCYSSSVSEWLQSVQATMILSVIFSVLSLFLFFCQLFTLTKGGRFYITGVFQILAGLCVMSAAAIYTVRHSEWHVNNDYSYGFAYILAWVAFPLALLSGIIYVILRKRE
Starred values were filed as active, the others as inactive; i = inactive; ? = inconclusive; nt = no result shown. Compounds with a hit are over-represented: about 3.1% of the library has one in this group of screens. Unless noted, calls follow the shape of the dose curve; as a rule, active = well fitted curve in the direction sought with a large enough effect; inconclusive = small, poorly fitted or top-dose-only effect, or another doubt; inactive = no such curve, though single readings can be large; an effect the other way counts as inactive or inconclusive.

SMILES	OvCa metastasis	p53null 39C tox	mTORC1 inh	p53null 32C kill	S16 viability	PMP22 txn	NLuc saturating	NLuc Km counter	FLuc ctr PMP22	S16 F2sN tox cnf	PMP22 txn cnf	others
COc1cc(OC)c(OC)cc1/C=C/c1nc2cc3ccccc3cc2c(=O)n1-c1ccc(F)cc1F	i	-21%	11%	-1%	?	9.5µM*	3.1µM*	2.2µM*	?	-8%	13%
CCOc1ccc2nc(NC(=O)c3nc(SC(C)C)ncc3Cl)sc2c1	i	-29%	-2%	-13%	?	18µM*	-6%	-3%	-12%	-21%	?
Cc1ccc(S(=O)(=O)Nc2cc3c(cc2N2CCOCC2)n(C)c(=O)n3C)c(C)c1	10%	-16%	2%	1%	?	15µM*	-4%	-3%	5%	-9%	-45%
Cc1cc(C)c(NC(=O)Cn2c(=O)n(Cc3ccc4c(c3)OCO4)c(=O)c3ccccc32)c(C)c1	i	-11%	4%	4%	-6%	?	nt	nt	nt	nt	nt
Cc1ccc(-n2[nH]c(C)c(N=Nc3cccc(-c4cccc(C(=O)O)c4)c3O)c2=O)cc1C	-8%	nt	nt	nt	nt	nt	nt	nt	nt	nt	nt
C[C@@]12C[C@@]3(O)O[C@@H](O1)[C@]1(COC(=O)c4ccccc4)[C@@H]3C[C@@]12O[C@@H]1O[C@H](CO)[C@@H](O)[C@H](O)[C@@H]1O	15%	nt	nt	nt	nt	nt	nt	nt	nt	nt	nt
CCCN(C(=O)Cn1nc(Cc2ccncc2)c2ccccc2c1=O)c1ccccc1C	i	3%	-10%	-1%	22%	13µM*	?	?	-3%	8%	?
CCC1=Nc2cc(C(=O)NCc3ccccc3Cl)ccc2Sc2ccc(C)cc21	5%	11%	?	18%	-14%	10µM*	-4%	1%	-6%	16%	-24%
COc1ccc(-c2noc(CSc3nnc(-c4ccncc4)n3-c3ccccc3)n2)cc1	i	-9%	-7%	-2%	?	14µM*	?	?	-22%	-13%	6.1µM*
Cc1ccc(C)c(NC(=O)Cn2c(=O)n(Cc3ccc4c(c3)OCO4)c(=O)c3ccc(C(=O)NC4CCCCC4)cc32)c1	i	-9%	2%	-4%	11%	4µM*	5%	6%	5%	-10%	18µM*	PMP22 HiBiT cnf=1%
CCc1nn(CC(=O)N(CC)Cc2ccccc2)c(=O)c2cc3occc3n12	i	8%	0%	-7%	6%	?	-20%	?	3%	5%	-3%
CCOc1cc(C(Nc2cc(C)ccn2)c2ccc3cccnc3c2O)ccc1OC (stereo unspecified)	i	?	?	?	?	10µM*	?	17µM*	-1%	?	?
CC(CNC(=O)CCCn1c(=O)c2cccn2c2ccc(F)cc21)c1ccccc1 (stereo unspecified)	0%	5%	5%	9%	-14%	19µM*	?	-7%	5%	-1%	?
C#CCn1c(=NC(=O)c2ccc3c(c2)OCCO3)sc2cc(OC)c(OC)cc21	-3%	-15%	14%	6%	3%	?	nt	nt	nt	nt	nt
Clc1ccc(C(c2ccccc2)c2c[nH]c3ccccc23)s1 (stereo unspecified)	6%	-9%	?	7%	27%	?	nt	nt	nt	nt	nt
O=S(=O)(Nc1ccc2oc3c(c2c1)CCCC3)c1cc(Cl)ccc1Cl	1%	37%	1%	79%	14%	4%	nt	nt	nt	nt	nt
O=C(CSc1nc2ccsc2c(=O)n1-c1ccc(Br)cc1)NCc1ccc(Cl)cc1	-1%	1%	?	-3%	2%	12µM*	-5%	-2%	5%	3%	?

Bioassay records deposited in PubChem BioAssay by National Center for Advancing Translational Sciences (NCATS).
